{"source": "ChEMBL document CHEMBL3988442", "about": "“University of Dundee, Small-Polar-MMV Screening Library” (2021)", "note": "Out of some 48,000 compounds screened, about 13,000 (27%) showed an effect of 50% or more. The list shows a part of the results."}
{"tested_on": "Wolbachia pipientis", "assay": "Anti-Wolbachia Cell-Based Screen", "type": "functional", "design": "scale not given: in the data most compounds retested in dose-response had high values", "settings": "5 µM", "units": {"Percent Effect": "%"}}
{"smiles": "CC(=O)C(Cc1ccccc1)NC(=O)CSc1nncn1C", "note": "(stereo not given)", "Percent Effect": 8.647}
{"smiles": "O[C@@H]1C[C@@H](c2nc(-c3ccccc3)no2)N(Cc2cccnc2)C1", "Percent Effect": 4.417}
{"smiles": "CC(=O)N[C@@H]1CN(Cc2ccccc2C(=O)O)C[C@H]1C(C)C", "Percent Effect": -2.27}
{"smiles": "COCCN(C)C[C@@H]1CN(C(=O)c2cccc(C#N)c2)C[C@@H]1CO", "Percent Effect": 104.9}
{"smiles": "CC(C)CN1CCc2[nH]cnc2C12CCN(C(=O)c1ccnn1C)CC2", "Percent Effect": -2.92}
{"smiles": "CCc1nc2n(n1)CC(NCc1noc(-c3ccccc3)n1)CC2", "note": "(stereo not given)", "Percent Effect": -10.54}
{"smiles": "Cn1cc(CCCNC(=O)NCC(O)c2ccsc2)cn1", "note": "(stereo not given)", "Percent Effect": -8.721}
{"smiles": "CN(C)C(=O)NC[C@H]1OC[C@@H]2CCN(Cc3ccoc3)C[C@@H]21", "Percent Effect": -34.99}
{"smiles": "CCCS(=O)(=O)N1C[C@@H](Oc2ncccc2F)[C@H]2OCCC[C@H]21.O=C(O)C(F)(F)F", "Percent Effect": 117.2}
{"smiles": "CCc1nnc(CN(C)C[C@@H]2CCCN3CCCC[C@H]23)o1", "Percent Effect": -11.52}
{"smiles": "CN(C)C1COC2(CCN(Cc3nccs3)CC2)C1.O=C(O)C(F)(F)F.O=C(O)C(F)(F)F", "note": "(stereo not given)", "Percent Effect": 52.92}
{"smiles": "O=S1(=O)C[C@@H]2[C@H](C1)N(S(=O)(=O)N1CCCC1)CCN2Cc1ccccc1", "Percent Effect": -24.95}
{"smiles": "CCN(CC)C(=O)CCn1ncc2c(Cl)cccc21", "Percent Effect": 18.4}
{"smiles": "Cc1ncc(CN2CCCC2c2ccc(C(=O)NCc3ccoc3)s2)s1", "note": "(stereo not given)", "Percent Effect": 9.292}
{"smiles": "Cc1n[nH]c(C2CN(CCCOc3cccc(Cl)c3)CCO2)n1", "note": "(stereo not given)", "Percent Effect": 17.53}
{"smiles": "O=C(O)C(F)(F)F.O=C(O)C(F)(F)F.O=C(c1ccncc1)N1CCN2C[C@H](Oc3cccc(F)c3)C[C@H]2C1", "Percent Effect": 3.231}
{"smiles": "CC(C)c1nnc(CNc2nc(-c3cccnc3)nc3c2CCC3)n1C", "Percent Effect": 6.162}
{"smiles": "Cc1ccc(CN2CCNC(C(=O)NC3CC3)C2)cc1C", "note": "(stereo not given)", "Percent Effect": 34.83}
{"smiles": "CN(C)CCN1CCC2(CC1)CN(Cc1cccnc1)C(=O)CO2.O=C(O)C(F)(F)F.O=C(O)C(F)(F)F.O=C(O)C(F)(F)F", "Percent Effect": 106.6}
{"smiles": "c1ncn(CC2CCCN(Cc3nc(C4CC4)no3)C2)n1", "note": "(stereo not given)", "Percent Effect": -1.701}
{"smiles": "Cc1ccc(NC(=O)C2CSCN2C(=O)c2cnn(C)c2)c(C)c1", "note": "(stereo not given)", "Percent Effect": -7.721}
{"smiles": "CCOc1ccc(C(=O)NCc2ccnc(N3CCCC3)c2)cn1", "Percent Effect": -6.067}
{"smiles": "COC(=O)COc1cccc(NS(=O)(=O)c2cc(C(=O)O)cs2)c1", "Percent Effect": 15.7}
{"smiles": "CCO[C@@H]1CO[C@@]2(CCCN(C(=O)c3ccc(OC)c(F)c3)C2)C1", "Percent Effect": -6.158}
{"smiles": "Cc1ccc(CCNC(=O)N2CCCC(Cc3nccn3C)C2)cn1", "note": "(stereo not given)", "Percent Effect": -1.285}
{"smiles": "CCc1ccc(CCC(=O)NCc2nnc[nH]2)cc1", "Percent Effect": 9.868}
{"smiles": "Cc1nc2c(c(N3CCC(O)(Cn4ccnc4)CC3)n1)CCNCC2", "Percent Effect": -21.19}
{"smiles": "CCn1ncc2c1CN(C(=O)c1ccc3c(c1)OCO3)CC2COC", "note": "(stereo not given)", "Percent Effect": 10.24}
{"smiles": "C=C(C)COc1ccccc1CN1CCCC(C(=O)NCCCO)C1", "note": "(stereo not given)", "Percent Effect": 100.8}
{"smiles": "O=c1cc(CN(Cc2ccco2)C2CC2)nc2ccc(Br)cn12", "Percent Effect": -5.391}
{"smiles": "Cc1noc(C)c1CN1CCN(Cc2nccn2C)CC1", "Percent Effect": -9.314}
{"smiles": "Cn1c(CN2CCOC(CNc3cccnn3)C2)nnc1C1CC1", "note": "(stereo not given)", "Percent Effect": 105.6}
{"smiles": "Cn1nc2c(cc1=O)CN(Cc1ccc(-n3cccn3)cc1)CC2", "Percent Effect": 6.074}
{"smiles": "COc1ccc(CCC(C)Nc2cccc(SC)c2)cc1", "note": "(stereo not given)", "Percent Effect": 100.8}
{"smiles": "O=c1cc(-c2ccncc2)nc(-c2ccc(CN3CC[C@@H](O)C3)cc2)[nH]1", "Percent Effect": 1.525}
{"smiles": "OCc1ccncc1NCc1cnc(-c2ccccn2)s1", "Percent Effect": -4.749}
{"smiles": "Cc1cc(C)n(CC2CCCN2Cc2cscn2)n1", "note": "(stereo not given)", "Percent Effect": -19.73}
{"smiles": "Cc1ncccc1C(=O)NC1(c2cccc(F)c2)CCOCC1", "Percent Effect": -2.77}
{"smiles": "O=C1O[C@@H]2CN(c3ccc(Cl)cn3)C[C@@H]2N1CCc1ccc(F)cc1", "Percent Effect": 15.74}
{"smiles": "O=C(Cn1nc2c(cc1=O)CSCC2)NC(Cc1ccccc1)C(=O)O", "note": "(stereo not given)", "Percent Effect": 28.51}
{"smiles": "Cc1ccc(C(=O)NC(C)Cn2cccn2)c(=O)[nH]1", "note": "(stereo not given)", "Percent Effect": -0.2392}
{"smiles": "CCN(CC)C(=O)c1ccc(Cl)c(NC(=O)c2cnc(C)cn2)c1", "Percent Effect": 101.4}
{"smiles": "Cc1nc(C)c(C(=O)N2CCC(Nc3cccnc3)CC2)s1", "Percent Effect": 6.028}
{"smiles": "Cc1ccc(S(=O)(=O)NCc2[nH]ncc2Br)cc1F", "Percent Effect": -12.16}
{"smiles": "O=C(N[C@@H]1C[C@H]2CC[C@@H]1C2)C1(Oc2ccc(Cl)cc2)CCNCC1", "Percent Effect": 5.083}
{"smiles": "COCCN1CCCC1(C)c1nc(C)cc(N)n1", "note": "(stereo not given)", "Percent Effect": 125.2}
{"smiles": "CNC(=O)C1CN(c2cc(C)ncn2)CCN1Cc1ccccc1", "note": "(stereo not given)", "Percent Effect": 91.54}
{"smiles": "CC(C)(C)c1ncc(CNCC2CCCn3ccnc32)s1", "note": "(stereo not given)", "Percent Effect": -12.55}
{"smiles": "N#CCc1ccc(OCC(=O)NS(=O)(=O)c2ccc(Br)s2)cc1", "Percent Effect": -7.056}
{"smiles": "c1ccc(CCCN2CC(n3cccn3)C2)cc1", "Percent Effect": 3.552}
{"smiles": "NC(=O)C1CCN(Cc2cccc(NC(=O)c3ccsc3)c2)CC1", "Percent Effect": -7.959}
{"smiles": "CCOC1CCN(C(=O)NCCN(C)C(=O)OC(C)(C)C)CC1", "Percent Effect": 7.411}
{"smiles": "CN(C)c1cc(CNCc2cccc3c2OCCO3)ccn1", "Percent Effect": -14.59}
{"smiles": "CN(Cc1nnc(C2CC2)n1C)C1CCN(Cc2ccon2)C1", "note": "(stereo not given)", "Percent Effect": -8.64}
{"smiles": "CNC(=O)c1ccc(CN(C(C)C)C(C)C)o1.Cl", "Percent Effect": -8.523}
{"smiles": "O=C(NC1CCCCC1)c1c(F)cccc1F", "Percent Effect": -11.27}
{"smiles": "O=C1CCN(C(=O)C2(c3ccc(F)cc3)CCCCC2)CCN1", "Percent Effect": -15.47}
{"smiles": "COCCn1cc(C(=O)N2CCCC2c2ccccc2C)ccc1=O", "note": "(stereo not given)", "Percent Effect": -35.63}
{"smiles": "Cc1nc(C(=O)N2CC(C)Sc3ccccc32)cs1", "note": "(stereo not given)", "Percent Effect": -0.9397}
{"smiles": "COc1ccc(N(Cc2ccco2)C(=O)C2CCCO2)cc1F", "note": "(stereo not given)", "Percent Effect": 12.44}
{"smiles": "N#Cc1ccccc1NC(=O)c1ccc2c(c1)OCO2", "Percent Effect": 136.5}
{"smiles": "Cc1ccc(CNC(=O)Cn2ncc3c2c(C)nn3C)cc1", "Percent Effect": 2.775}
{"smiles": "CCOCC(=O)N1C[C@@H]2COC[C@H](c3nc(C)no3)[C@@H]2C1", "Percent Effect": 1.076}
{"smiles": "CCc1n[nH]c(C(=O)NCCn2nccc2C)c1C", "Percent Effect": 177.1}
{"smiles": "Cc1c[nH]c(C2CCCN(Cc3ccccc3C(=O)O)C2)n1.O=CO", "note": "(stereo not given)", "Percent Effect": 102.4}
{"smiles": "CCn1nnc2c1C(COCC(=O)N(C)C)CN(Cc1ccco1)C2.O=C(O)C(F)(F)F", "note": "(stereo not given)", "Percent Effect": 115}
{"smiles": "O=C(Cc1ccc2c(c1)OCO2)N1CCCN(c2ccccc2)CC1", "Percent Effect": 5.064}
{"smiles": "CN1CCC(N2CCC(c3ccccc3C(=O)O)C2)CC1", "note": "(stereo not given)", "Percent Effect": 13.56}
{"smiles": "Cc1nn(C)c(C)c1CC(C)NC(=O)NCc1ccn(C(C)C)n1", "note": "(stereo not given)", "Percent Effect": 14.28}
{"smiles": "CC(C)C1CN(Cc2nccn2C)CCC(=O)N1CC1CC1", "note": "(stereo not given)", "Percent Effect": -0.2084}
{"smiles": "Cc1nn(-c2ccccc2Cl)c(C)c1CCC(=O)NCCS(C)(=O)=O", "Percent Effect": 98.33}
{"smiles": "Cc1ocnc1CNC(=O)Nc1ccc(N2CCOC(C)C2)cc1", "note": "(stereo not given)", "Percent Effect": 105.8}
{"smiles": "CCn1cnnc1CN(C)C(=O)C1CCC(=O)N(CC2CCCCC2)C1", "note": "(stereo not given)", "Percent Effect": 6.192}
{"smiles": "Cc1ccc(CN2C[C@@H]3CCCO[C@@H]3[C@H](NS(C)(=O)=O)C2)o1.O=C(O)C(F)(F)F", "Percent Effect": -4.883}
{"smiles": "CCN(Cc1nc(COC)no1)C[C@]1(O)CCCN2CCCC[C@@H]21", "Percent Effect": -7.865}
{"smiles": "O=C(CCCOc1cccc(F)c1)N1CCCC(n2cccn2)C1", "note": "(stereo not given)", "Percent Effect": 116.5}
{"smiles": "CC(C)c1nc(CNc2ccc(N3CCC(CO)CC3)cn2)cs1", "Percent Effect": 0.232}
{"smiles": "Cc1cnc(N2CCC3(CCN(CC4CCCC4)C3=O)CC2)nc1.O=C(O)C(F)(F)F", "Percent Effect": 94.42}
{"smiles": "Brc1ccc(CNCc2nnc3n2CCCCC3)s1.Cl", "Percent Effect": -9.966}
{"smiles": "Cc1cnc(C)c(N2CCC(c3nccn3Cc3cscn3)CC2)n1", "Percent Effect": 32.35}
{"smiles": "CN(C)c1ccc(C(=O)N(Cc2ccncc2)CC2CCCO2)nn1", "note": "(stereo not given)", "Percent Effect": -20.14}
{"smiles": "Cc1oncc1C(=O)N1CCC2(C1)CN(c1cccnc1)C(=O)CN2C", "note": "(stereo not given)", "Percent Effect": -7.65}
{"smiles": "CCN(CC)c1ccc2ccc(C(=O)N(C)C)cn12", "Percent Effect": -16.77}
{"smiles": "CCn1nc(C)cc1S(=O)(=O)N1CCC2(CC(=O)NC2=O)C1", "note": "(stereo not given)", "Percent Effect": -2.488}
{"smiles": "CCC(CN1CCCC1)n1cncc1-c1cnn(Cc2ccccc2)c1.Cl", "note": "(stereo not given)", "Percent Effect": 116}
{"smiles": "CN(C)CCn1ccnc1C1CCN(C(=O)CCc2cccnc2)CC1", "Percent Effect": -5.205}
{"smiles": "CN(C)Cc1ccc(C2CCCCN2C(=O)c2cc(C3CC3)n[nH]2)cc1", "note": "(stereo not given)", "Percent Effect": 2.856}
{"smiles": "O=C1CC(NS(=O)(=O)c2ccc3ccccc3c2)CN1", "note": "(stereo not given)", "Percent Effect": 96.97}
{"smiles": "O=C(NCC[S+]([O-])Cc1ccccc1)c1ccc2[nH]c(=O)[nH]c2c1", "note": "(stereo not given)", "Percent Effect": 105}
{"smiles": "Cn1cccc1C(=O)N1CC[C@H]2[C@@H]1CCC(=O)N2c1ccccc1", "Percent Effect": -9.424}
{"smiles": "O=C(C1CC1)N1CCCCCC1C1CCN(c2ncccn2)CC1", "note": "(stereo not given)", "Percent Effect": -21.65}
{"smiles": "CC(C)Nc1ncccc1C(=O)NCc1ccnn1C", "Percent Effect": -5.174}
{"smiles": "CN1CCN(Cc2cnn(-c3ccccc3Cl)c2)[C@H]2CS(=O)(=O)C[C@H]21", "Percent Effect": 2.085}
{"smiles": "CSCC(C)(O)CNC(=O)c1cc(Br)ccc1Cl", "note": "(stereo not given)", "Percent Effect": 7.074}
{"smiles": "COCC(=O)N1CC(C(=O)NCC2CC2)C2(CCOCC2)C1", "note": "(stereo not given)", "Percent Effect": 104.6}
{"smiles": "CC1Cc2ccccc2N1C(=O)Cn1nc(-c2cccs2)ccc1=O", "note": "(stereo not given)", "Percent Effect": 148.6}
{"smiles": "Cl.NC(=O)C1CNCCN1C(=O)COc1ccccc1", "note": "(stereo not given)", "Percent Effect": 142}
{"smiles": "Cc1n[nH]cc1CNCC(c1cccc(F)c1)N(C)C", "note": "(stereo not given)", "Percent Effect": -5.12}
{"smiles": "CCn1ncc2c1C(COCC1CC1)CN(c1ccc(C)nn1)C2.O=C(O)C(F)(F)F.O=C(O)C(F)(F)F", "note": "(stereo not given)", "Percent Effect": 84.42}
{"smiles": "CC(=O)N(C)Cc1ccc(OCc2cccs2)cc1", "Percent Effect": 14.59}
